CR mimetic SO: lowers age-related superoxide in aged yeast cells; S. cerevisiae aged cells, superoxide DHE fluorescence; stronger effect = lower value; superoxide response (% of plate mean), % at 10 µM; hit rate 0.18% among 330,000;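 active means superoxide response under a set limit, about three screen SD below normal, cut at about 65% in these data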;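 further: yeast aged for seven days with compound at 30 °C before DHE staining; 100% = average MFI of all compound-treated wells on the plate with controls excluded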
AHR act: activates the human aryl hydrocarbon receptor; hit rate 2.5% among 320,000; activation, % at 5 µM; P35869; AHR-responsive luciferase reporter cells, luminescence; AID 2796; in the data active means activation above about 47%;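 further: 0% = vehicle wells and 100% = reference agonist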
HIF act: HIF pathway transcriptional activation | U2OS HRE-luciferase reporter, luminescence; normalized: DMSO 0%, desferrioxamine 100% | activation, % at 7.5 µM (by protocol) | hit rate 0.32% among 300,000 | AID 1910;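 active means mean activation of at least 10% of the iron chelator positive control signal, with at least half of replicates also reaching 10%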
PLC-gamma1 inh: PLC-gamma1 (human) inhibition, primary screen | P19174 | purified PLC-gamma1, fluorogenic substrate, fluorescence | inhibition, % at 12.2 µM | hit rate 0.84% among 370,000 | AID 720700; in the data active means inhibition above about 9.5%
PLC-beta3 inh: PLC-beta3 (human) inhibition, primary screen. Purified PLC-beta3, fluorogenic substrate, fluorescence. hit rate 0.18% among 370,000. inhibition, % at 12.2 µM. Q01970; in the data active means inhibition above about 11%;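 further: 0% = median of compound wells on plate and 100% = full blocker control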
sPLA2-III inh: Blocks human group III sPLA2 activity. inhibition, % at 12.2 µM. hit rate 0.56% among 370,000. AID 743126. QFRET BODIPY PC-A2 liposome hydrolysis, fluorescence. Q9NZ20;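 active means inhibition above mean plus 3 SD of compounds lying within the high and low control bounds, cut at about 19% in these data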;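 further: 0% = median of test compound wells and 100% = no enzyme DMSO wells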
Target sequence (Q9NZ20 whole entry, looked up): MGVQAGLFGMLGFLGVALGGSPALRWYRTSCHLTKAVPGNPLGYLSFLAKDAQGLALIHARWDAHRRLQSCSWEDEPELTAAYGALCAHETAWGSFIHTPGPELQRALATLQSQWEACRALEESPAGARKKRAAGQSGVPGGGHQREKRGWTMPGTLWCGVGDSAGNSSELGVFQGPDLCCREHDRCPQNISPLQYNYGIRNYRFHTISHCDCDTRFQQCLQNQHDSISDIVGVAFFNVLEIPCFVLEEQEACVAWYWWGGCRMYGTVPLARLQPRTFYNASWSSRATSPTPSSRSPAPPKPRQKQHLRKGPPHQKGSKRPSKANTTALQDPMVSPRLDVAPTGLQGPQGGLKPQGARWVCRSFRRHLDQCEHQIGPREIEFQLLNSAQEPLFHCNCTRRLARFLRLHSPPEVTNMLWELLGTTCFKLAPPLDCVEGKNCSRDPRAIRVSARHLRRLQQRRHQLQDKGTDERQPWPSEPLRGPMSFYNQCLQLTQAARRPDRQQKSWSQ
* = called active by the depositor; i = inactive; x = not tested or not shown. An excerpt weighted towards active compounds, which were near 3.9% of everything screened.

SMILES	CR mimetic SO	AHR act	HIF act	PLC-gamma1 inh	PLC-beta3 inh	sPLA2-III inh
O=C1c2ccccc2-c2onc3ccc(NCCCn4ccnc4)c1c23	112	60*	-1	x	x	x
c1ccc2sc(Sc3ncnc4sccc34)nc2c1	96	49*	0	-13	-10	-7
O=C1NC(=O)/C(=C/c2ccccc2Cl)N1	104	1	-4	5	0	0
O/N=C/c1cc(Br)cc(Br)c1OCc1ccccc1	104	64*	0	-2	-5	-25
CCCCCCOc1ccc(N2C(=O)CC(SC(=NCC)NCC)C2=O)cc1 (configuration not stated)	65*	1	1	2	-3	2
Cc1ccc(S(=O)(=O)c2ccc([N+](=O)[O-])cn2)cc1	105	-2	3	11*	6	3
O=C(/C=C/c1cccs1)NC(=S)Nc1ccccc1	93	9	3	-1	-4	-5
CC(=O)c1c(C)[nH]c(C(=O)COc2ccc3ccc(=O)oc3c2)c1C	104	56*	-55	-120	-198	3
Cc1[nH]c(C)c(S(=O)(=O)N2CCN(c3cccc(Cl)c3)CC2)c1C(=O)N1CCCC1	102	50*	1	1	-4	-5
N#Cc1cc2c(N)c(C(=O)Nc3ccccc3)sc2nc1N	97	64*	4	x	x	x
CCOC(=O)[C@@]12CCCC3=C1N(CCC3)C(=O)[C@H]2CC(=O)NCC12CC3CC(CC(C3)C1)C2	x	x	x	-4	-2	-3
COc1ccc(Cl)c2sc(N3CCN(C(C)=O)CC3)nc12	92	25	0	1	-2	0
CCC[C@H]1[C@@H](NC(=O)C2CCOC2)CC[C@@]23CCCN2C(=O)CCC[C@@H]13 (some centres not stated)	x	x	x	0	1	2
COc1ccc(CC(N)c2csc(NC(=O)Nc3ccccc3-c3ccccc3)n2)cc1 (configuration not stated)	x	x	x	4	2	11
[O-]/C(=C(\C(=S)Nc1ccccc1F)[n+]1ccccc1)c1ccc(-c2ccccc2)cc1	119	60*	1	-4	-13	6
Cc1cc(-c2ccccc2)nc(N/N=C/c2ccccc2)n1	106	15	2	-22	-31	-4
CNC(=O)c1nnsc1S(=O)(=O)c1ccc(Cl)cc1	x	x	-1	3	6	1
CCN1CCSc2ccc(C(=O)NCc3cc(Br)ccc3OC)cc21	97	15	2	i	i	3
O=C(Nc1ccc(F)cc1)OC1CC2CC1[C@H]1CCCCN1[C@H]2Cc1ccccc1 (some centres not stated)	x	x	x	-1	1	-6
Cc1nnc(SCC(=O)Nc2cc(-c3cc(C)c(C)cc3C)nn2-c2ccccc2)s1	108	104*	0	0	-48	-29
N#Cc1c(C(F)(F)F)cc(-c2ccc(Cl)c(Cl)c2)nc1SCCN1CCOCC1	111	65*	0	x	x	x
O=C(NS(=O)(=O)Nc1ccccc1)C1=C(N2CCCC2)COC1=O	87	-1	x	-7	1	3
CCOc1ccccc1NC(=O)Nc1cccc(S(N)(=O)=O)c1	114	48*	0	2	-4	12
Clc1ccc(-n2c(SCc3cccc4ccccc34)nnc2-c2ccco2)cc1	x	x	x	-1	-1	-10
COc1ccc(OC)c(NC(=O)c2[nH]c(C)c(C(C)=O)c2C)c1	92	75*	1	-1	-3	-3
SMILES	CR mimetic SO	AHR act	HIF act	PLC-gamma1 inh	PLC-beta3 inh	sPLA2-III inh
O=S(=O)(c1ccccc1F)n1c(CN2CCOCC2)nc2ccccc21	x	x	x	0	-1	-4
C[C@@H]1CN([C@@H](C)CO)S(=O)(=O)c2ccc(Br)cc2O[C@H]1CN(C)C(=O)Nc1ccc(C(F)(F)F)cc1	x	x	x	0	-1	-43
Cc1cc(NC(=O)c2cc3cccc([N+](=O)[O-])c3[nH]2)ccc1F	98	65*	3	7	-2	-10
NC(=O)c1cc([N+](=O)[O-])c(Cl)cc1NCc1ccccn1	89	67*	x	-4	4	4
Cc1nn(-c2ccc(Cl)cc2)c(N)c1C(O)(CSc1nccn1C)C(F)(F)F (configuration not stated)	93	48*	x	-6	-4	3
O=S(=O)(Nc1ccc(-c2nc3cccnc3s2)cc1)c1ccccc1F	87	56*	3	i	i	-31
